This is a sample that favours compounds with a hit; in the whole collection about 4.1% have one here.
DAX1 inh-1 = inhibitors of human orphan nuclear receptor DAX1 (NR0B1). HEK293 Gal4-DAX1 luciferase reporter, luminescence. inhibition, % at 6.75 µM. hit rate 0.99% among 340,000. P51843. AID 504766;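 active means inhibition above the mean over all tested compounds plus 3 SD, cut at about 4.2% in these data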;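 further: 0% = DAX1-transfected cells with DMSO and 100% = empty-vector control cells with DMSO; inhibition shows as a rise in luminescence from relieved DAX1 repression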
hgDAF12 agonist = activates the H. glycines DAF-12 receptor ligand-binding domain; hit rate 1.8% among 370,000; HEK293 GAL4-hgDAF12 UAS-luciferase reporter, agonist luminescence; normalized to butyrate control; activation, % at 6.8 µM;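 active means activation above a cutoff set at the mean of all screened compounds plus 3 SD, cut at about 10% in these data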;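 further: 0% = DMSO wells and 100% = sodium butyrate wells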
ssDAF12 agonist = S. stercoralis DAF-12 activation, primary screen; HEK293 ssDAF-12/GRIP1 lit1-tk-luc reporter, luminescence; % of 3 µM dafachronic acid response; activation, % at 6.8 µM; hit rate 1% among 370,000; AID 652126;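 active means activation above the mean over all tested compounds plus 3 SD, cut at about 0.9% in these data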;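 further: 0% = DMSO-only wells and 100% = 3 µM delta7-dafachronic acid wells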
hcDAF12 agonist = activators of H. contortus DAF-12 nuclear receptor; AID 652067; HEK293 hcDAF-12 lit1-tk-luc reporter, luminescence; 0% DMSO, 100% Δ7-dafachronic acid; hit rate 1.4% among 370,000; activation, % at 6.8 µM;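 active means activation above the mean of all tested compounds plus 3 SD, cut at about 5.5% in these data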;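 further: 100% = response to 3 µM Δ7-dafachronic acid high control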
DAX1 inh-2 = inhibitors of DAX1 repression of SF-1 activated StAR promoter. HEK293T StAR-luciferase reporter, SF-1/DAX-1 repression relief. inhibition, % at 6.8 µM. hit rate 1.1% among 370,000. AID 652010;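 active means inhibition above the mean over all tested compounds plus 3 SD, cut at about 3.6% in these data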;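 further: 0% = DAX-1 cells with DMSO and 100% = cells lacking DAX-1 with DMSO; higher inhibition means more luminescence from relief of DAX-1 repression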
hgDAF12 ag = hgDAF-12 agonism, confirmation assay | hit rate 80% among 3,300 | activation, % at 6.8 µM | shares compounds with hgDAF12 agonist | HEK293 GAL4-hgDAF12 luciferase reporter, agonist mode; percent of butyrate response;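 active means mean activation over triplicate wells above the hit cutoff derived from the earlier primary screen, cut at about 11% in these data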;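 further: 0% = DMSO low control and 100% = 2 mM sodium butyrate high control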
LXRb DAF12 ctr = counter-screen for DAF-12 agonists: agonists of human LXR-beta; shares compounds with hgDAF12 agonist; HEK293 Gal4-LXR luciferase reporter, 24 h; activation, % at 6.8 µM; 3,300 tested, under 10 active; AID 743051;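 active means mean activation of the triplicate above a set limit carried over from the primary screen, none filed active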
Target sequence (P55055 whole entry, looked up, the tested form may be a part): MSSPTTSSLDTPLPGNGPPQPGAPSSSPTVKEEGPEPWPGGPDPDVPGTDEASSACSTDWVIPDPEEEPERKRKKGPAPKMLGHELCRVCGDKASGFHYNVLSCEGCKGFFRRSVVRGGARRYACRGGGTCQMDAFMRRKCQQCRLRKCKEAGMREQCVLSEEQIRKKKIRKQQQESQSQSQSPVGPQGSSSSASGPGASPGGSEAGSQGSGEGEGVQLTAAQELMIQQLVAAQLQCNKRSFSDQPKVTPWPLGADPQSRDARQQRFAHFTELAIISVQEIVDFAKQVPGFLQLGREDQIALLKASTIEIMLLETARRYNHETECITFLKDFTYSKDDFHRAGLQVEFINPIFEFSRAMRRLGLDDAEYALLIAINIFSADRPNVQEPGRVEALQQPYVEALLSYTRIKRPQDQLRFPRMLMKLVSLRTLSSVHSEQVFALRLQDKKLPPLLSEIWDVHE
* = called active by the depositor; . = no result given.

SMILES | DAX1 inh-1 | hgDAF12 agonist | ssDAF12 agonist | hcDAF12 agonist | DAX1 inh-2 | hgDAF12 ag | LXRb DAF12 ctr
CNC(=O)Nc1ccc(S(N)(=O)=O)cc1 | 0 | -1 | -1 | -1 | 0 | . | .
Cc1ccc2nc(-c3ccc(Cl)cc3)c(Cc3cccc(Cl)c3)n2c1 | . | 13* | -1 | 2 | 3.9* | 3 | 0
COc1ccc(CCNC(=O)Cn2ncc3c2-c2cc(C)ccc2OC3)cc1 | . | -3 | -2 | -2 | -2 | . | .
Cc1ccc(/C=N/NC(=O)c2ccc(Br)o2)s1 | 2 | 8 | -1 | 4 | 2 | . | .
Cc1cccc(S(=O)(=O)NC(=O)C2(C)CCN2C(=O)C/C=C/c2ccccc2)c1 (stereo not drawn) | . | 1 | -1 | 0 | 0 | . | .
COc1ccc(-c2ccc(C(=O)Nc3ccc(Cl)cc3)c3occc23)c(C)c1 | . | 18* | -1 | 0 | 2 | 8 | 0
CCc1nc2cc3sc(CC)nc3cc2s1 | 0 | 16* | 0 | 2 | 2 | 13* | 1
O=C1C2C3c4ccccc4C(c4ccccc43)C2C(=O)N1c1nc(-c2ccccc2)cs1 (stereo not drawn) | -1 | 2 | -1 | 0 | -1 | . | .
CCc1ccc(N2C(=O)CC(N3CCN(c4ccccn4)CC3)C2=O)cc1 (stereo not drawn) | 3 | 0 | -2 | -2 | 0 | . | .
Cc1cc(Cl)ccc1OCC(=O)NNC(=O)c1cccs1 | 0 | 2 | -1 | -2 | -1 | . | .
CC(=O)c1ccc(NC(=O)c2cc3ccccc3o2)cc1 | 1 | 14* | 1.6* | 5 | 3 | 18* | 1
Cc1cccc(C)c1NC(=O)C(c1ccc(C#N)cc1)n1c(=O)c(-c2cc3ccccc3[nH]2)nc2ccccc21 (stereo not drawn) | . | 1 | -1 | 5 | -1 | . | .
O=C(COC(=O)c1ccc(F)cc1)NCCc1ccc(F)cc1 | 1 | 8 | -1 | 1 | -2 | . | .
CCCCN(C(=O)c1ccc(N(C)S(=O)(=O)c2ccc(C)cc2)cc1)c1c(N)n(CCC)c(=O)[nH]c1=O | 1 | 0 | -1 | 0 | 1 | . | .
Oc1ccc(C[C@H]2CNC(=S)N2CC2CCCN2C[C@H](Cc2ccc(O)cc2)N2C[C@H](Cc3ccc(O)cc3)N(CC3CCCCC3)C2=S)cc1 (stereo partly drawn) | -2 | 5 | -2 | -2 | 1 | . | .
C/C(=N\NC(=O)c1cccs1)c1ccncc1 | 4 | 15* | 1 | 3 | 1 | 1 | 0
Cc1ccsc1/C=c1\sc2ncnn2c1=O | 0 | 14* | -1 | 1 | 0 | 2 | 0
Cc1ccc(-c2cc(C(=O)NN=Cc3c4ccccc4cc4ccccc34)[nH]n2)cc1C | . | 2 | -1 | -1 | 1 | . | .
CCOC1CCCc2oc(-c3ccc(OC)cc3)c(C#CCCO)c21 (stereo not drawn) | . | 0 | -1 | -2 | 0 | . | .
COC(=O)C1CN(Cc2cn(Cc3ccc(F)cc3)nn2)CCS(=O)(=O)N1Cc1ccc(C)cc1 (stereo not drawn) | . | -1 | -2 | -4 | -1 | . | .
C/C(=C\C(=O)c1cccnc1)Nc1ccc(O)cc1 | -1 | -3 | -1 | -2 | -1 | . | .
O=C(NCCSc1ccccc1)c1ccccc1F | 3 | 13* | -1 | 5.8* | 2 | 13* | 1
CCC(C(=O)NCc1ccccc1)n1c(CSCCOc2ccccc2)nc2ccccc21 (stereo not drawn) | . | -16 | -3 | -7 | -3 | . | .
O=C(N/N=C/c1ccc(OC(=O)c2ccco2)cc1)c1ccccn1 | . | 17* | 0 | 3 | 4.0* | 15* | 1
O=C(N/N=C/c1cc2c(cc1Br)OCO2)c1ccccn1 | . | 6 | 0 | 3 | 2 | . | .
SMILES | DAX1 inh-1 | hgDAF12 agonist | ssDAF12 agonist | hcDAF12 agonist | DAX1 inh-2 | hgDAF12 ag | LXRb DAF12 ctr
Clc1cccc(Cl)c1/C=N\Nc1nccs1 | 1 | 2 | 0 | 1 | 0 | . | .
O=S1(=O)C[C@@H](N2CCN(CC3CC3)CC2)[C@H](COCc2ccccc2)N1 | . | 1 | -1 | 0 | -1 | . | .
Cc1cccc(Nc2nc3ccccc3s2)c1C | 1 | 21* | 1.3* | 5 | 3 | 20* | 1
Cc1cccc(C)c1NC(=O)C(c1ccccc1)n1c(=O)c(-c2cc3ccccc3[nH]2)nc2ccccc21 (stereo not drawn) | . | 1 | 0 | 3 | 1 | . | .
CCc1nc(N[C@@H](Cc2c[nH]c3ccccc23)C(=O)O)c2oc3ccccc3c2n1 | 0 | 3 | 0 | 3 | 0 | . | .
COC(=O)[C@]12C[C@H](CC(=O)NCc3ccccc3)C(=O)N(Cc3ccc(Cl)cc3Cl)C1=C[C@H](C1CCCC1)O[C@@H]2C | . | -1 | -1 | -1 | -2 | . | .
CC(/C=N/NC(=O)c1ccccn1)=C\c1ccco1 | . | 14* | 1.2* | 4 | 2 | 11* | 1
Cc1cc(C)cc(OCCCN2CCC(C(O)(c3ccccc3)c3ccccc3)CC2)c1 | . | 1 | -1 | -1 | 0 | . | .
CC(=O)N1CCC(=NNc2nc3ccccc3[nH]2)CC1 | . | 16* | 1 | 4 | 1 | 6 | 0
O=C(NN=C1C2CC3CC1CC(Cl)(C3)C2)c1cccs1 | 5.0* | 27* | 0 | 6.3* | 4.0* | 2 | 0
CCCn1nc(NC(=O)COC)c2cc3cccc(C)c3nc21 | 0 | 14* | -1 | -1 | 0 | 1 | 0
N/C(=N\OC(=O)COc1cc(Cl)c(Cl)cc1Cl)c1ccccn1 | . | 14* | -1 | 1 | 3 | 12* | 1
C=CCN1C(=S)CC(c2ccccc2)=Nc2ccccc21 | -1 | 14* | -1 | 0 | 0 | 0 | 0
CCC(=O)Nc1nc(-c2ccc3c(c2)OCCO3)cs1 | 1 | 19* | 0 | 5 | 3 | 16* | 1
CCOC(=O)[C@]12CCCCC/C=C\1N(CCc1ccc(Cl)cc1)C(=O)[C@H]2CC(=O)N1CCN(C(=O)c2ccco2)CC1 | . | -5 | -2 | -4 | -3 | . | .
O=C(NCCc1ccccc1)c1ccc2nc(N3CCOCC3)sc2c1 | 0 | 14* | -1 | -2 | 1 | 0 | 0
O=C(COc1ccc(Cl)cc1)Nc1ccc(Cl)cn1 | 1 | 5 | -1 | 0 | 2 | . | .
CCn1nc(C)cc1C(=O)N1CCc2c([nH]c3ccccc23)C1c1cc(F)ccc1F (stereo not drawn) | . | 14* | 1 | 6.2* | 1 | 13* | 0
Cc1ccc2nc(-c3ccc(SCC(=O)Nc4ccc5c(c4)OCCO5)nc3)[nH]c2c1 | 2 | 20* | 0 | 5 | 3 | 21* | 1
O=C(NC(=S)Nc1ccccc1O)c1ccc(Cl)cc1Cl | 0 | 14* | 1 | 6.5* | 1 | 9 | 0
c1ccc(-c2c[nH]c3ccc(OCCN4CCOCC4)c(-c4ccccc4)c23)cc1 | . | -2 | -2 | -1 | 0 | . | .
O=C(Nc1ccc(SC(F)F)cc1)c1ccc(F)cc1 | 2 | 14* | 0 | 3 | 3 | 14* | 1

From PubChem
